The results in this text go back to paper PMC10812921, “Transcriptional Coactivator BOB1 (OBF1, OCA-B) Modulates the Specificity of DNA Recognition by the POU-Domain Factors OCT1 and OCT2 in a Monomeric Configuration”.

One assay deals with POU1 (OCT1 POU domain) (human, UniProt P14859 260-458). The experiment in a line: EMSA-SELEX-seq; no BOB1; 20 mM Tris-HCl pH 7.6, 140 mM NaCl, 10% glycerol, 0.5 mM EDTA, 0.05% Triton X-100, 0.1 mg/mL BSA, 0.1 mg/mL poly(dI-dC), 5 mM DTT, room temperature, 20 min; high values mean tight binding. The following applies: protein: recombinant; dsDNA, one strand shown. The method, boiled down:
(§1)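 A double-stranded random 35-nt library (300 ng, PCR-amplified) was incubated with 30 ng tagged POU-domain protein, with or without 28 ng coactivator protein, in 20 μL Tris–HCl pH 7.6 binding buffer for 20 min at RT. The proteins had been expressed in E. coli BL21, purified under denaturing conditions and renatured. Complex bands from native 6% PAGE were eluted and PCR-amplified over four rounds, then sequenced on Illumina. For binding preference, the percentage of sequenced 8-mers matching a motif pattern was calculated.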

In another assay the target is T1, POU2 (OCT2 POU domain) (human, UniProt P09086 175-386).
T1 sequence: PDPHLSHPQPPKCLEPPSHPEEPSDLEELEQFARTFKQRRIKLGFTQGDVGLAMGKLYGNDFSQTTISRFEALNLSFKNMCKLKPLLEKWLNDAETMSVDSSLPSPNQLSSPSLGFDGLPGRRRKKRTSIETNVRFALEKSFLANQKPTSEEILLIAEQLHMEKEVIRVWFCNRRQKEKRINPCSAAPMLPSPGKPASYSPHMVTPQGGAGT
Described as above. The following applies: protein: recombinant; dsDNA, one strand shown. The method, boiled down: as §1

Assay [1] deals with POU1 (OCT1 POU domain);BOB1 (OBF1, OCA-B) (human;human, UniProt P14859;Q16633 260-458;1-256, |). The experiment in a line: EMSA-SELEX-seq; with BOB1 (ternary complex band); 20 mM Tris-HCl pH 7.6, 140 mM NaCl, 10% glycerol, 0.5 mM EDTA, 0.05% Triton X-100, 0.1 mg/mL BSA, 0.1 mg/mL poly(dI-dC), 5 mM DTT, room temperature, 20 min; high values mean tight binding. The following applies: protein: recombinant;recombinant; copies: 1;1; dsDNA, one strand shown. The gist of the method: as §1
(In general: In EMSA bound probe runs differently from free probe, usually more slowly.)

Assay [2] concerns the target T2, POU2 (OCT2 POU domain);BOB1 (OBF1, OCA-B) (human;human, UniProt P09086;Q16633 175-386;1-256, |).
T2 sequence 1: T1 sequence
T2 sequence 2: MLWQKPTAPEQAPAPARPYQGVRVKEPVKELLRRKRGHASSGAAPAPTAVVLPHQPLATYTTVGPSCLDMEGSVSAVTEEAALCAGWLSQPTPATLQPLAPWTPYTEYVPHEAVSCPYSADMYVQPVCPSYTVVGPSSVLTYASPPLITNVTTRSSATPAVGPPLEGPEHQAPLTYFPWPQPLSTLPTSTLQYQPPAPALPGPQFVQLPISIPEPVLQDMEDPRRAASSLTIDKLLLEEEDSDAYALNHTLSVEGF
The assay is described as above. The following applies: protein: recombinant;recombinant; copies: 1;1; dsDNA, one strand shown. The gist of the method: as §1

Sequence of POU1 (OCT1 POU domain) (P14859 260-458): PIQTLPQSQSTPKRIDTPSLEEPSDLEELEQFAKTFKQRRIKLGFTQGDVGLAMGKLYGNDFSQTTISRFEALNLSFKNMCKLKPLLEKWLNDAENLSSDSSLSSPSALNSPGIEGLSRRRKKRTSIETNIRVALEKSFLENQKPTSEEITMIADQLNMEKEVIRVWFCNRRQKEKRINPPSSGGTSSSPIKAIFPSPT

Turning to ACAACAAA, the binding signal with POU1 (OCT1 POU domain) is 0.0301 % of ANNNNAAN 8-mers; with POU2 (OCT2 POU domain), 0.0265 % of ANNNNAAN 8-mers; in assay [1] it was 0.0371 % of ANNNNAAN 8-mers; in assay [2], 0.0248 % of ANNNNAAN 8-mers.
On to ATCGGAAC, for which the binding signal with POU1 (OCT1 POU domain) is 0.0175 % of ANNNNAAN 8-mers; in the assay with POU2 (OCT2 POU domain) it was 0.0242 % of ANNNNAAN 8-mers; in assay [1] it was 0.023 % of ANNNNAAN 8-mers; in assay [2] it was 0.0231 % of ANNNNAAN 8-mers.
For AAATCAAA, the binding signal was 0.133 % of ANNNNAAN 8-mers with POU1 (OCT1 POU domain), 0.117 % of ANNNNAAN 8-mers with POU2 (OCT2 POU domain), 0.194 % of ANNNNAAN 8-mers in assay [1] and 0.136 % of ANNNNAAN 8-mers in assay [2].
The like results for ATCCTAAT were, in that order, 0.0614 % of ANNNNAAN 8-mers, 0.0944 % of ANNNNAAN 8-mers, 0.0499 % of ANNNNAAN 8-mers and 0.0693 % of ANNNNAAN 8-mers.
The like results for AGGACAAC were, in that order, 0.0198 % of ANNNNAAN 8-mers, 0.0305 % of ANNNNAAN 8-mers, 0.0187 % of ANNNNAAN 8-mers and 0.0206 % of ANNNNAAN 8-mers.
AGCCTAAT: the binding signal was 0.0503 % of ANNNNAAN 8-mers with POU1 (OCT1 POU domain), 0.0811 % of ANNNNAAN 8-mers in the assay with POU2 (OCT2 POU domain), 0.0324 % of ANNNNAAN 8-mers in assay [1] and 0.038 % of ANNNNAAN 8-mers in assay [2].
For AATTTAAC the same measures were 0.17 % of ANNNNAAN 8-mers, 0.147 % of ANNNNAAN 8-mers, 0.117 % of ANNNNAAN 8-mers and 0.0982 % of ANNNNAAN 8-mers.
On to ATCTAAAG, for which the binding signal in the assay with POU1 (OCT1 POU domain) was 0.0412 % of ANNNNAAN 8-mers; in the assay with POU2 (OCT2 POU domain), 0.0397 % of ANNNNAAN 8-mers; in assay [1] it was 0.0503 % of ANNNNAAN 8-mers; in assay [2], 0.0479 % of ANNNNAAN 8-mers.
The like results for AATCGAAG were, in that order, 0.0408 % of ANNNNAAN 8-mers, 0.0547 % of ANNNNAAN 8-mers, 0.0531 % of ANNNNAAN 8-mers and 0.0495 % of ANNNNAAN 8-mers.
As to ATAACAAT, the binding signal was 0.0622 % of ANNNNAAN 8-mers with POU1 (OCT1 POU domain), 0.088 % of ANNNNAAN 8-mers with POU2 (OCT2 POU domain), 0.0496 % of ANNNNAAN 8-mers in assay [1] and 0.0735 % of ANNNNAAN 8-mers in assay [2].
Consider AAGCAAAT, for which the binding signal was 0.378 % of ANNNNAAN 8-mers with POU1 (OCT1 POU domain), 0.27 % of ANNNNAAN 8-mers in the assay with POU2 (OCT2 POU domain), 0.906 % of ANNNNAAN 8-mers in assay [1] and 0.826 % of ANNNNAAN 8-mers in assay [2].
For AGGCGAAC the same measures were 0.0183 % of ANNNNAAN 8-mers, 0.0247 % of ANNNNAAN 8-mers, 0.0207 % of ANNNNAAN 8-mers and 0.0305 % of ANNNNAAN 8-mers.
AGATTAAG: the binding signal is 0.0656 % of ANNNNAAN 8-mers with POU1 (OCT1 POU domain), 0.088 % of ANNNNAAN 8-mers in the assay with POU2 (OCT2 POU domain), 0.0581 % of ANNNNAAN 8-mers in assay [1] and 0.0619 % of ANNNNAAN 8-mers in assay [2].
The like results for AGCCTAAA were, in that order, 0.0271 % of ANNNNAAN 8-mers, 0.0316 % of ANNNNAAN 8-mers, 0.0191 % of ANNNNAAN 8-mers and 0.0206 % of ANNNNAAN 8-mers.
For ATACAAAA, the binding signal with POU1 (OCT1 POU domain) was 0.144 % of ANNNNAAN 8-mers; in the assay with POU2 (OCT2 POU domain) it was 0.0857 % of ANNNNAAN 8-mers; in assay [1], 0.195 % of ANNNNAAN 8-mers; in assay [2] it was 0.105 % of ANNNNAAN 8-mers.
